Screening data as filed in PubChem.
Hits are enriched below; roughly 17% of the tested compounds scored in any of these assays.
DT40 TDP1 CPT – growth inhibition of DT40 Tdp1-/-;hTDP1 cells with camptothecin (screen for TDP1 inhibitors) | chicken DT40 Tdp1-/-;hTDP1 cells + 20 nM CPT, ATP luminescence, 48 h | Potency, µM (highest dose often 46.2 µM), inactives show at the highest dose activity change, negative = growth inhibition, most hits filed as inhibitors | hit rate 12% among 420,000 | AID 686979; also: % is scaled to controls: 0 for no effect and ±100 for the full control effect; nearly all actives have a fitted effect of over 55% in size
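Cell growth measured by CellTiter-Glo luminescence after a minimum 48 h, 37 C compound exposure with 20 nM CPT in Tdp1-knockout DT40 cells stably expressing hTDP1, seeded 400/well; qHTS titration format.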
HepG2 tox – HepG2 cytotoxicity, counter-screen for TGF-b inhibitors; HepG2 CAGA-GFP viability, ATP luminescence, 18 h; Potency, µM (series often up to 46.1 µM), inactives show at the highest dose activity change, negative = cytotoxicity, most hits filed as cytotoxic; hit rate 0.76% among 410,000; AID 588856
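HepG2 CAGA-GFP cells (1000/well, DMEM with 1% FBS) received compound, then TGF-beta at 500 pg/mL final, and were incubated 18 hours at 37 degrees C. Viability was read by CellTiter-Glo luminescence. Media-only wells were set as complete cell-killing and DMSO as no toxicity.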
TGFb SMAD3 inh – blocks TGF-b signaling | Potency, µM (doses to about 46.1 µM), for the others: at the highest dose activity, negative = inhibition, usual class: inhibitors | HepG2 CAGA-GFP TGF-b/SMAD3 reporter, GFP fluorescence, 18 h; TGF-beta stimulated, 500 pg/mL final | hit rate 1.2% among 410,000; also: % is scaled to controls: 0 for no effect and ±100 for the full control effect; nearly all actives have a fitted effect of over 65% in size
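Inhibition of TGF-beta-driven CAGA-GFP reporter expression in HEPG2 cells is measured by cellular GFP fluorescence after 18 h stimulation with 500 pg/mL recombinant TGF-beta in 1% FBS medium at 37 degrees C.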
HT1080 IDH1KD tx – kills HT-1080 cells with IDH1 knockdown; HT-1080 IDH1 knockdown viability, ATP luminescence, 48 h; Potency, µM (highest dose often 46.1 µM), inactives show at the highest dose activity, negative = toxicity, most hits filed as cytotoxic; hit rate 2% among 360,000;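 also: 0% = DMSO wells and -100% = cell-free medium wells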
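CellTiter-Glo luminescence after 48 h compound exposure at 37 degrees C of IDH1-knockdown HT-1080 cells in 5% FBS RPMI. %Activity scaled between DMSO wells and cell-free media wells, with curves fitted and assigned curve classes.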
DT40 TDP1 no CPT – qHTS for Inhibitors of human tyrosyl-DNA phosphodiesterase 1 (TDP1): qHTS in cells in absence of CPT. DT40 Tdp1-/- hTDP1 cells, no CPT, ATP luminescence, 48 h. Potency, µM (highest dose often 46.2 µM), for inactives: at the top dose activity change, negative = growth inhibition, hits mostly inhibitors. hit rate 15% among 420,000. AID 686978, 2013; also: % is scaled to controls: 0 for no effect and ±100 for the full control effect; nearly all actives have a fitted effect of over 55% in size
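Growth of hTDP1-complemented DT40 Tdp1-knockout cells is measured by ATP luminescence after at least 48 hr compound exposure at 37 °C, with DMSO substituting for the 20 nM CPT used in the parallel screen.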
HT1080-NT tox – kills 2HG-producing HT-1080-NT fibrosarcoma cells | HT-1080-NT fibrosarcoma viability, CellTiter-Glo ATP luminescence, 48 h | Potency, µM (top dose mostly 46.1 µM), for the others: at the highest dose activity, negative = less viability, actives largely listed as cytotoxic | hit rate 1.6% among 360,000;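 also: NT is the 2HG producing partner of a matched IDH1 knockdown line; 0% = DMSO-treated cells and -100% = media-only wells without cells; nearly all actives have a fitted effect of over 55% in size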
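HT-1080-NT; 750 cells/well; 5% FBS RPMI; 48 h compound, 37 degrees C; CellTiter-Glo luminescence; curve fitting and curve-class assignment.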
Active calls of the source: *; [ ] = another dose, or the depositor's remark. Calls follow the shape of the dose curve; as a rule, active = well fitted curve in the direction sought with a large enough effect; inconclusive = small, poorly fitted or top-dose-only effect, or another doubt; inactive = no such curve, though single readings can be large; an effect the other way counts as inactive or inconclusive. Potency is read from the fitted curve at half-maximal effect.

Results for COCCn1c(=N)c(S(=O)(=O)c2ccc(Br)cc2)cc2c(=O)n3ccccc3nc21 ?
DT40 TDP1 CPT: inconclusive; HepG2 tox: 2%; TGFb SMAD3 inh: -1%; HT1080 IDH1KD tx: 10%; DT40 TDP1 no CPT: 21µM*; HT1080-NT tox: 5%

How did CSc1ccccc1C(=O)NCC1Cc2cccc(-c3ncccc3C)c2O1 (stereo not drawn) do in these assays?
DT40 TDP1 CPT: -8%; DT40 TDP1 no CPT: -23%

Results for COc1ccccc1CNc1ncccn1 ?
DT40 TDP1 CPT: 23%; HepG2 tox: 10%; TGFb SMAD3 inh: 19%; HT1080 IDH1KD tx: 9%; DT40 TDP1 no CPT: 0%; HT1080-NT tox: 11%

Results for Cc1ccccc1OCCn1cnc2cc([N+](=O)[O-])ccc2c1=O ?
DT40 TDP1 CPT: 18µM*; HepG2 tox: -1%; TGFb SMAD3 inh: -16%; HT1080 IDH1KD tx: -20%; DT40 TDP1 no CPT: 21µM*; HT1080-NT tox: -16%

Results for Cc1ccc(CN2CCOc3ccc(CN4CCC(O)(c5cccnc5)CC4)cc3C2)cc1C ?
DT40 TDP1 CPT: -4%[9.04 µM]; DT40 TDP1 no CPT: 18µM*

What do the screens show for `COc1cc(-c2[nH]ncc2CN2CCSCC2)cc(OC)c1OC`?
DT40 TDP1 CPT: inconclusive; HepG2 tox: -9%; TGFb SMAD3 inh: -26%; HT1080 IDH1KD tx: -6%; DT40 TDP1 no CPT: 15µM*; HT1080-NT tox: -1%

How did Fc1ccc(-[n+]2nc(Nc3ccccc3)sc2-c2c(Cl)cccc2Cl)cc1 do in these assays?
DT40 TDP1 CPT: 18µM*; HepG2 tox: 11µM*; TGFb SMAD3 inh: inconclusive; HT1080 IDH1KD tx: -23%; DT40 TDP1 no CPT: inconclusive; HT1080-NT tox: inconclusive

How did CCC(CO)Oc1cc(NC(=O)c2ccccc2[N+](=O)[O-])c2ncn(C(C)C)c2c1 (stereo not drawn) do in these assays?
DT40 TDP1 CPT: 16µM*; HepG2 tox: -1%; TGFb SMAD3 inh: 3%; HT1080 IDH1KD tx: 8%; DT40 TDP1 no CPT: inconclusive; HT1080-NT tox: 5%

How did CC(=O)N1c2ccc(S(=O)(=O)NCC3CCC(C(=O)Nc4cc(C)ccc4C)CC3)cc2CC1C (stereo not drawn) do in these assays?
DT40 TDP1 CPT: 23µM*; HepG2 tox: -35%; TGFb SMAD3 inh: -30%; DT40 TDP1 no CPT: 18µM*

How did COc1ccc(NC(=O)C[C@H]2C(=O)N(Cc3cccnc3)C[C@@H]2Cc2ccccc2)cc1 do in these assays?
DT40 TDP1 CPT: -18%; HepG2 tox: -17%; TGFb SMAD3 inh: -7%; HT1080 IDH1KD tx: 1%; DT40 TDP1 no CPT: -22%; HT1080-NT tox: -1%

What do the screens show for `Cc1ccc(S(=O)(=O)N2C[C@]3(O)C[C@@H]4C(=O)N(c5ccccc5)C(=O)[C@@H]4C[C@]3(OC(=O)Nc3cccs3)C2)cc1`?
DT40 TDP1 CPT: inconclusive; HepG2 tox: -12%; TGFb SMAD3 inh: -12%; HT1080 IDH1KD tx: 16%; DT40 TDP1 no CPT: inconclusive; HT1080-NT tox: 2%

How did CNC(=S)N1N=C(c2ccc(C)cc2)CC1c1ccc(Br)cc1 (stereo not drawn) do in these assays?
DT40 TDP1 CPT: 10µM*; HepG2 tox: 2%; TGFb SMAD3 inh: -22%; HT1080 IDH1KD tx: inconclusive; DT40 TDP1 no CPT: 7.3µM*; HT1080-NT tox: -5%

What do the screens show for `CC1CCCN(Cc2nc3c(c(=O)n(C)c(=O)n3C)n2Cc2ccc(Cl)cc2)C1` (stereo not drawn)?
DT40 TDP1 CPT: -10%; HepG2 tox: 7%; TGFb SMAD3 inh: -1%; DT40 TDP1 no CPT: -15%

How did COc1ccccc1N1CCN(C(=O)c2coc(=O)c(Br)c2)CC1 do in these assays?
DT40 TDP1 CPT: 3.3µM*; HepG2 tox: -11%; TGFb SMAD3 inh: -8%; HT1080 IDH1KD tx: 3%; DT40 TDP1 no CPT: 7.3µM*; HT1080-NT tox: -13%
